Compounds with a hit are over-represented: about 3.7% of the library has one in this group of screens.
A549 viability = counter-screen for Nrf2 inhibitors: cytotoxicity in A549 cells; AID 504648; Potency, µM (doses to about 46 µM), usual class: inhibitors; A549 ARE-Fluc cells, CellTiter-Fluor viability, 18-24 h; hit rate 0.16% among 390,000
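A549 ARE-Fluc cells in 5% FBS OPTI-MEM, 5000 cells/well, rested 2 h then exposed to compounds in concentration-response for 18-24 h at 37 °C. Viability by CellTiter-Fluor fluorescence (Ex 405/Em 525) after 30 min; luciferase luminescence (BugLite, 15 min, RT) read afterwards.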
ELG1 repair inh = ELG1-dependent DNA repair inhibition. HEK293T ELG1-luciferase reporter, luminescence, 16 h; DNA damage induced by 5-fluorouridine. Potency, µM (doses to about 46.1 µM), usual class: inhibitors. hit rate 2.3% among 330,000. AID 504467; further: nearly all actives have a fitted effect of over 55% in size
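DMSO vehicle served as the neutral condition. Each well held 2,000 cells given 5-fluorouridine plus compound; after 16 hr at 37 °C/5% CO2, ONE-Glo was added and luciferase measured 30 min later.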
Nrf2 activator = activators of Nrf2 (ARE) signaling; AREc32 ARE-luciferase reporter (MCF7-derived line), luminescence, 24 h; Potency, µM (top dose mostly 46.1 µM), most hits filed as activators; hit rate 0.31% among 410,000; AID 624171; further: nearly all actives have a fitted effect of over 65% in size
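Quantitative high-throughput format: AREc32 reporter cells, 1000 per well, received compound by pin transfer and were incubated 24 hr at 37 deg C, 5% CO2, before Steady-Glo luminescence detection.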
Nrf2 inh = blocks Nrf2 signaling; hit rate 2.1% among 360,000; A549 ARE-Fluc reporter, luciferase luminescence, 18-24 h; Potency, µM (titrated, usually from 46 µM), actives largely listed as inhibitors; further: nearly all actives have a fitted effect of over 60% in size
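Cells were seeded and rested 2 h, then exposed to compounds for 18-24 h. CellTiter-Fluor was read first as a viability measure. BugLite was added 15 min before the final luminescent read of ARE-luciferase activity in A549 cells.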
A number is an active result; – = inactive; ? = inconclusive; · = no result given; [ ] = dose if it differs, or a comment. The call rests on the fitted dose curve; in most records, active means well fitted curve in the direction sought with a large enough effect; inconclusive means small, poorly fitted or top-dose-only effect, or another doubt; inactive means no such curve, though single readings can be large; an effect the other way counts as inactive or inconclusive.

SMILES	A549 viability	ELG1 repair inh	Nrf2 activator	Nrf2 inh
CC(C)(C)OC(=O)N[C@@H](Cc1ccccc1)c1nnc(S(=O)(=O)Cc2ccccc2)o1	·	–	·	·
O=c1oc(CCCO)cc2ccc(C#Cc3ccsc3)cc12	–	?	?	–
COC(=O)Cc1[nH]nc2c1C1(C(=O)N(Cc3ccccc3)c3ccccc31)C(C#N)=C(N)O2 (stereo not given)	–	–	–	–
CC(/C=N/NC(=O)c1ccccn1)=C\c1ccco1	–	?	?	–
COc1ccc(/C=C2\CCC/C(=C\C=N\N(C)C)C2=O)cc1	–	–	14µM	–
COc1cc(OC)cc(-c2c(C#Cc3ccsc3)c3cc(Br)ccc3n2C)c1	–	–	–	–
O=C(Nc1ccc(N2CCCCCC2)cc1)c1cccc(S(=O)(=O)N2CCOCC2)c1	–	–	–	16.4µM
Cc1onc(-c2ccccc2Cl)c1C(=O)Nc1ccc(OCC(=O)N2CCOCC2)cc1	–	9.2µM	–	?
COc1cc(-c2ccc3ncnc(N(C)Cc4csc(C)n4)c3c2)cc(OC)c1OC	–	·	·	–
COc1ccc(C(=O)Nc2ccc(N3CCCCCC3)cc2)cc1S(=O)(=O)N1CCOCC1	–	20.6µM	–	13µM
COc1ccc(CC(=O)N/N=C(\C)CC(=O)NCc2ccco2)cc1OC	–	–	–	–
O=C(Nc1ccc(Cl)c(S(=O)(=O)N2CCOCC2)c1)C1=NN(c2ccccc2)C(=O)CC1	–	29µM	–	–
CC(=O)c1ccc(NC(=O)CSc2nc(N3CCOCC3)nc(N3CCOCC3)n2)cc1	–	?	–	–
O=C(CC(=O)c1ccccc1)c1ccccc1	–	·	14.1µM	–
CCN(CC)S(=O)(=O)c1ccc(OC)c(NC(=O)C(C)Oc2ccc3c(C)cc(=O)oc3c2)c1 (stereo not given)	–	21µM	–	?
Clc1ccccc1CN1CCN(/N=C/C=C/c2ccco2)CC1	–	?	?	–
COc1cc(C#Cc2c(-c3cncn3C)n(C)c3ccc(-c4ccc(OC)c(OC)c4)cc23)cc(OC)c1	–	7.3µM	–	?
CCN1C(=O)/C(=C\c2ccco2)C(C(=O)OC)=C1C	–	–	10µM	–
CCCCC[C@H]1CN(CCc2ccccc2)C(=O)[C@@H]1CC(=O)NCc1ccc(OC)cc1	?	–	–	25.9µM
CC(OC(=O)c1ccc2ncsc2c1)C(=O)N(C)C1CCCCC1 (stereo not given)	–	–	–	–
O=C1OC(/C(=C\Nc2ccc(F)cc2F)[N+](=O)[O-])c2ccccc21 (stereo not given)	–	–	?	?
O=C(CSCC(=O)N1CCCCC1)Nc1nc(-c2cccs2)cs1	–	?	–	–
COc1ccc(-n2nnnc2SCC(=O)Nc2ccc3c(c2)OCCO3)c(OC)c1	–[1.84 µM]	21µM	–	?
Cn1c(N)c(C(=O)COC(=O)c2cc(C(F)(F)F)nc3ccccc23)c(=O)n(Cc2ccccc2)c1=O	–	–	–	20.6µM
COc1cccc(CN(C)C(=O)c2[nH]c(C)c(C(C)=O)c2C)c1OC	–	?	–	23.1µM
SMILES	A549 viability	ELG1 repair inh	Nrf2 activator	Nrf2 inh
CCN(CC)C(=O)CSc1nc(COc2ccccc2)nc2ccccc12	–	23µM	–	?
Cc1ccc(C(=O)N(CCC2=CCCCC2)c2c(N)n(Cc3ccccc3)c(=O)[nH]c2=O)o1	–	9.2µM	–	–
CCOC(=O)C1CCN(C(=O)C2CCN(S(=O)(=O)c3ccc4c(c3)CC(C)N4C(C)=O)CC2)CC1 (stereo not given)	–	10µM	–	–
c1ccc2c(c1)oc1c(NCC3CCCO3)ncnc12 (stereo not given)	–	?	–	–
Cc1cc(OCc2cc(C(=O)N(C)C3CCOC3)no2)cc(C)c1Cl (stereo not given)	–	?	–	?
CC(=O)N(Cc1ccc(F)cc1)C1=C(NCc2ccccc2)C(=O)c2ccccc2C1=O	10µM	21µM	–	6.3µM
CCn1c(C(=O)O)c(CC(=O)Nc2cccc(C(F)(F)F)c2)c2ccccc21	–	?	–	–
O=C(Cc1ccc(Br)c2ccccc12)N/N=C/c1ccccn1	?	9.2µM	–	?
CN1CCn2cnc(C(=O)N[C@@H](Cc3ccccc3)C(=O)OC(C)(C)C)c2C1=O	·	·	–	·
COc1cc2c(cc1OC)C(C)N(C(=O)C1COc3ccccc3O1)CC2 (stereo not given)	–	23.1µM	–	·
COc1ccc(CCNC(=O)c2ccc(CNS(=O)(=O)c3ccc(C(C)(C)C)cc3)cc2)cc1OC	–	–	–	?
O=C(NCc1ccc(Cl)cc1)C(=O)NCC(c1cccnc1)N1CCN(c2ccc(F)cc2)CC1 (stereo not given)	–	12µM	–	21µM
COc1ccc(C(=O)CC(=O)C(=O)Nc2ccc(Cl)cc2)cc1	–	?	–	–
CC(=O)NC(NC(=S)Nc1cccc(Br)c1)C(Cl)(Cl)Cl (stereo not given)	–	?	–	–
CCN(CC)S(=O)(=O)c1ccc(NC(=O)CSc2nnc3c(n2)[nH]c2ccccc23)cc1	–	·	·	–
Cc1nc2ccc(C(=O)Nc3cccc([N+](=O)[O-])c3)cc2s1	–	–	–	–
Cc1ccc(NC(=O)C(Nc2ccccc2)c2ccccc2)cc1 (stereo not given)	–	–	–	–
CCN(C(=O)C(C)N1C(=O)/C(=C/c2ccco2)SC1=S)C1CCS(=O)(=O)C1 (stereo not given)	14.6µM	–	–	?
Cc1cc(C)c(C)c(S(=O)(=O)N2CCN(S(=O)(=O)c3ccc4c(c3)OCCO4)CC2)c1C	–	·	·	–
CC1(C(=O)NS(=O)(=O)c2ccc(Br)cc2)CCN1C(=O)Cc1cccs1 (stereo not given)	·	·	–	·
CC(C)NC(=O)C1CCN(c2ccc(S(=O)(=O)N3CCOCC3)cc2Cl)CC1	–	–	–	?
O=C(Nc1nc(-c2ccccc2)cs1)C1CCCCN1S(=O)(=O)c1ccccc1 (stereo not given)	–	?	–	?
CCCC[C@H]1CCCO[C@@](C(=O)NCc2ccccn2)(C(F)(F)F)C1	–	·	·	–
COc1ccc([N+](=O)[O-])cc1NC(=O)C(C)OC(=O)C1CCC1 (stereo not given)	–	–	–	–
CC(OC(=O)c1cccc(-n2cnnn2)c1)C(=O)Nc1ccc(F)c(F)c1F (stereo not given)	–	·	–	–
SMILES	A549 viability	ELG1 repair inh	Nrf2 activator	Nrf2 inh
CCOc1ccccc1N(CC)C(=O)Cn1ncc2c([nH]c3ccccc32)c1=O	–	·	–	–
COc1cc(C(=O)NC(=S)NNC(=O)c2ccc3c(c2)OCO3)cc(OC)c1OC	–	16.4µM	–	?
Clc1ccc(CN2CCc3c([nH]c4ccccc34)C2)cc1Cl	–	?	–	–
O=C1C2C3C=CC(C3)C2C(=O)N1CCCCCCN1C(=O)C2C3C=CC(C3)C2C1=O (stereo not given)	–	?	–	15µM
CC(=O)NC1=NC(=O)/C(=C/c2cn(C(C)=O)nc2-c2ccccc2)S1	–	20.6µM	–	?
O=C(Cn1c(=O)nc(-c2ccccc2)c2cc(Cl)ccc21)NCCc1ccccc1	–	·	–	·
COc1ccc([N+](=O)[O-])c(O)c1C(C)=O	–	·	–	–
CN1C(C)(C)CC(=NO)CC1(C)C	–	·	–	–
CCC(=O)Nc1cc(-c2cn3cccnc3n2)ccc1OC	–	·	–	·

Screening results deposited in PubChem BioAssay by National Center for Advancing Translational Sciences (NCATS).
